A short description of experiment [1]: Nuclear factor erythroid 2-related factor 2/antioxidant responsive element (Nrf2/ARE) small molecule agonists: qHTS cell viability counter screen in human keratinocytes (AID 1919968; active = well fitted curve in the direction sought with a large enough effect in the repeat runs; an effect the other way counts as inactive or inconclusive; also: nearly all actives have a fitted effect of over 55% in size; also: potency is read from the fitted curve at half-maximal effect). An outline of the steps: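 After a 5 h attachment period, ARE-reporter keratinocytes were dosed with compounds in DMSO and then cultured 23 h at 37 C. Cell viability came from CellTiter-Fluor signal read after a further 1 h.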

Experiment [2] is described as follows: Nuclear factor erythroid 2-related factor 2/antioxidant responsive element (Nrf2/ARE) small molecule agonists: luciferase reporter gene qHTS assay in human keratinocytes (AID 1919969). Also: nearly all actives have a fitted effect of over 35% in size. Also: potency is read from the fitted curve at half-maximal effect.
In experiment [3] the target is Gonadotropin-releasing hormone receptor (Homo sapiens) (UniProt P30968). In words: Human gonadotropin-releasing hormone receptor (GnRHR) small molecule agonists, calcium flux assay in GnRHR-HEK293 cells (AID 1920063). Also: nearly all actives have a fitted effect of over 35% in size. Also: potency is read from the fitted curve at half-maximal effect. An outline of the steps: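 We seeded human GnRHR-expressing HEK293 cells for 18 hours, loaded them with calcium dye for an hour at 37 C, added test compounds, and recorded fluorescence intensity kinetically for three minutes.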

Experiment [4] addresses KiSS-1 receptor (Homo sapiens) (UniProt Q969F8). The experiment in a line: Human kisspeptin (KISS1R) small molecule agonists, calcium flux assay in KISS1R-HEK293 cells (AID 1920064; active = well fitted curve in the direction sought with a large enough effect in the repeat runs; an effect the other way counts as inactive or inconclusive; also: potency is read from the fitted curve at half-maximal effect). In short, it runs like this: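 Kinetic calcium assay, 1 s sampling over 3 min at Ex/Em 480/540, in HEK293 cells engineered with human KISS1R; compounds delivered in DMSO after 1 h dye loading.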
For orientation: A change in cytosolic calcium serves as a functional read-out for many receptors and channels.

The nature of experiment [5]: G protein-coupled receptor (GPCR) small molecule agonists, calcium flux assay: HEK293 wild type cell line counter screen (AID 1920065). Also: potency is read from the fitted curve at half-maximal effect. In short, it runs like this: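 Calcium-sensitive dye, loaded 1 h at 37 C into cells cultured 18 h, reports compound-evoked calcium release as fluorescence (Ex/Em 480/540), measured over 3 min. Agonist mode; 15-point titrations, triplicate.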

Experiment [6] can be described thus: p53 small molecule agonists, cell-based qHTS assay with human liver microsomes (AID 1963577).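 Also: p53 response element beta-lactamase reporter cells with liver microsomes plus NADPH.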 In short, it runs like this:
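16 h, 37 C exposure of p53RE-bla cells to compounds with human liver microsomes and NADPH (0.5 mg/mL final each); detection via LiveBLAzer mixture, 2 h dark at room temperature.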

The nature of experiment [7]: p53 small molecule agonists, cell-based qHTS assay with rat liver microsomes (AID 1963578). An outline of the steps:
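With rat liver microsomes and NADPH present (0.5 mg/mL final each), p53RE-bla cells are treated with compound for 16 h at 37 C. LiveBLAzer detection mixture is then applied for 2 h at room temperature in the dark.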

The nature of experiment [8]: p53 small molecule agonists, cell-based qHTS assay with human liver microsomes: qHTS cell viability counter screen (AID 1963579). Also: nearly all actives have a fitted effect of over 45% in size. Also: potency is read from the fitted curve at half-maximal effect. An outline of the steps:
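In this multiplexed counter screen, the reporter plates were subsequently treated with CellTiter-Glo so that cell viability, reflected by luminescence, could be recorded for p53RE-bla cells dosed 16 h with compounds under microsomal activation (HLM and NADPH).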
On the technique in general: Quantitative high-throughput screening tests each substance at several concentrations.

Experiment [9] in a line: p53 small molecule agonists, cell-based qHTS assay: qHTS cell viability counter screen (AID 1963581). Also: nearly all actives have a fitted effect of over 45% in size. Also: potency is read from the fitted curve at half-maximal effect. An outline of the steps:
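Following 5 h attachment, HCT-116 p53RE-bla cells took up compound for 16 h at 37 C; the reporter was read with B/G FRET substrate (2 h RT), and viability then via CellTiter-Glo ATP luminescence.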

Experiment [10] is described as follows: p53 small molecule agonists, cell-based qHTS assay (AID 1963582; active = well fitted activation curve with a large enough effect in the signal ratio in the repeat runs, not every such curve was filed as active; the % refers to the signal ratio). In short, it runs like this:
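In this cell-based concentration-response screen, a p53 response element drives beta-lactamase; cells received DMSO-borne compounds after 5 h culture and were incubated a further 16 h before FRET substrate development.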

Experiment [11] deals with 5-hydroxytryptamine receptor 2A (Homo sapiens) (UniProt P28223). The experiment in a line: 5-hydroxytryptamine receptor 2A (HTR2A) small molecule agonists, cell-based qHTS assay (AID 1963587). Also: nearly all actives have a fitted effect of over 30% in size. Also: potency is read from the fitted curve at half-maximal effect. In short, it runs like this: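 CHO cells stably expressing human HTR2A, plated 18 h, loaded with calcium dye 1 h at 37 C. Agonist mode: compounds added and intracellular calcium fluorescence recorded kinetically for 2 min at 1 sec intervals.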

Experiment [12] deals with Muscarinic acetylcholine receptor M1 (Homo sapiens) (UniProt P11229). In words: Cholinergic receptor muscarinic 1 (CHRM1) small molecule antagonists, cell-based qHTS assay (AID 1963588). Also: nearly all actives have a fitted effect of over 40% in size. Also: potency is read from the fitted curve at half-maximal effect. In short, it runs like this:
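CHRM1-CHO calcium-flux assay, antagonist mode. Cells were seeded 18 h, dye-loaded 1 h at 37 C and given compound for 5 min at RT, then acetylcholine was added at 50nM. FDSS fluorescence was read 3 min; 15 concentrations, three runs.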

The target is the same in experiment [13]. In words: Cholinergic receptor muscarinic 1 (CHRM1) small molecule agonists, cell-based qHTS assay (AID 1963589). Also: nearly all actives have a fitted effect of over 35% in size. Also: potency is read from the fitted curve at half-maximal effect. An outline of the steps:
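Measures agonist-induced intracellular calcium rise. Stable human CHRM1 CHO line, 1 h dye load at 37 C, compounds from DMSO, kinetic fluorescence read.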

Experiment [14] can be described thus: cAMP Responsive Elements (CRE) small molecule agonists, cell-based qHTS assay (AID 1963590). An outline of the steps:
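A CRE-responsive beta-lactamase reporter in HEK 293T cells was used. Treatment ran 3 h at 37 C; detection used LiveBLAzer B/G FRET substrate for 2 h at room temperature.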

Experiment [15] in a line: cAMP Responsive Elements (CRE) small molecule antagonists, cell-based qHTS assay (AID 1963591; active = well fitted inhibition curve with a large enough effect in the signal ratio in the repeat runs, not every such curve was filed as active; the % refers to the signal ratio). In short, it runs like this:
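HEK293T cells carrying a CRE-driven beta-lactamase reporter receive compound and NKH477 (0.25 uM final) for 3 h. Fluorescence from LiveBLAzer B/G FRET substrate is read after 2 h at room temperature.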

For experiment [16], the target named is D(2) dopamine receptor (Homo sapiens) (UniProt P14416). The experiment in a line: Dopamine D2 receptor (DRD2) small molecule agonists, cell-based qHTS assay (AID 1963594). Also: nearly all actives have a fitted effect of over 35% in size. Also: potency is read from the fitted curve at half-maximal effect. An outline of the steps: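 HEK293 cells stably expressing human DRD2, pre-treated with PDE inhibitor Ro20-1724 (0.1 mM final) and compound 10 min at room temperature, then stimulated with NKH477 (200nM […]) for 30 min. cAMP read by HTRF (665/620 nm).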

The target in experiment [17] is 5-hydroxytryptamine receptor 2A (Homo sapiens) (UniProt P28223). In words: 5-hydroxytryptamine receptor 2A (HTR2A) small molecule antagonists, cell-based qHTS assay (AID 1963586). Also: nearly all actives have a fitted effect of over 45% in size. An outline of the steps: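 Antagonist-mode intracellular calcium assay: DOI (4 nM) added after 5 min compound pre-incubation at room temperature to dye-loaded HTR2A-CHO cells. Fluorescence followed for 3 min, sampled every second.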

In experiment [18] the target is D(2) dopamine receptor (Homo sapiens) (UniProt P14416). In words: Dopamine D2 receptor (DRD2) small molecule antagonists, cell-based qHTS assay (AID 1963595; active = well fitted inhibition curve with a large enough effect in the signal ratio in the repeat runs, with a control signal flat; the % refers to the signal ratio; also: potency is read from the fitted curve at half-maximal effect). An outline of the steps: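 Antagonism was scored as restored cAMP in HEK293-DRD2 cells. These cells were stimulated with 200 nM NKH477 and 12 nM quinpirole for 30 min at room temperature, in the presence of 0.1 mM Ro20-1724.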

The nature of experiment [19]: p53 small molecule agonists, cell-based qHTS assay with rat liver microsomes: qHTS cell viability counter screen (AID 1963580). Also: nearly all actives have a fitted effect of over 45% in size. Also: potency is read from the fitted curve at half-maximal effect. An outline of the steps:
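Viability is assessed in parallel with the p53 reporter read: HCT-116 p53RE-bla cells receive compounds plus rat microsomes and NADPH (0.5 mg/mL final apiece), incubate 16 h at 37 C, and then CellTiter-Glo luminescence is recorded.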

Experiment [20] addresses Beta-2 adrenergic receptor (Homo sapiens) (UniProt P07550). In words: Adrenergic beta2 receptor (ADRB2) small molecule antagonists, cell-based qHTS assay (AID 1963592). Also: nearly all actives have a fitted effect of over 50% in size. Also: potency is read from the fitted curve at half-maximal effect. In short, it runs like this:
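Cells (CHO, stable ADRB2 overexpression) incubated 18-20hr at 37C; compounds added from DMSO; agonist mix (1nM isoproterenol, 100uM IBMX, 25uM Ro-20-1724) added; 0.5hr RT; d2-cAMP and anti-cAMP-cryptate added; 1hr RT; 665/615 nm read.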

Structures are written as SMILES. Unmarked numbers belong to inactive results. Inconclusive results are not listed. Calls of active or inactive are those of the source. Unless noted, calls follow the shape of the full dose curve.

Sequence of D(2) dopamine receptor (Homo sapiens) (P14416 whole entry, looked up): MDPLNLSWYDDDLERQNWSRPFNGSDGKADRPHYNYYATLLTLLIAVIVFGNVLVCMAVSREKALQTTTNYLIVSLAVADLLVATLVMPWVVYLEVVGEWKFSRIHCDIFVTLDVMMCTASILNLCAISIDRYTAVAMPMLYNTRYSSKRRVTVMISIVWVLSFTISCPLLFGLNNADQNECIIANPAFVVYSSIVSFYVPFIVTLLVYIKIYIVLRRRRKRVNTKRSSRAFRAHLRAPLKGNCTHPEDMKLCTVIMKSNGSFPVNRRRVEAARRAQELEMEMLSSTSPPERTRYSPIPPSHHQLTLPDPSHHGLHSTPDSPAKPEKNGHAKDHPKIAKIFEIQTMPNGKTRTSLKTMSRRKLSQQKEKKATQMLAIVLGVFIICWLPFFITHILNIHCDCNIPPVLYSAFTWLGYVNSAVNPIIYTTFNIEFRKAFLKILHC
Sequence of Beta-2 adrenergic receptor (Homo sapiens) (P07550 whole entry, looked up): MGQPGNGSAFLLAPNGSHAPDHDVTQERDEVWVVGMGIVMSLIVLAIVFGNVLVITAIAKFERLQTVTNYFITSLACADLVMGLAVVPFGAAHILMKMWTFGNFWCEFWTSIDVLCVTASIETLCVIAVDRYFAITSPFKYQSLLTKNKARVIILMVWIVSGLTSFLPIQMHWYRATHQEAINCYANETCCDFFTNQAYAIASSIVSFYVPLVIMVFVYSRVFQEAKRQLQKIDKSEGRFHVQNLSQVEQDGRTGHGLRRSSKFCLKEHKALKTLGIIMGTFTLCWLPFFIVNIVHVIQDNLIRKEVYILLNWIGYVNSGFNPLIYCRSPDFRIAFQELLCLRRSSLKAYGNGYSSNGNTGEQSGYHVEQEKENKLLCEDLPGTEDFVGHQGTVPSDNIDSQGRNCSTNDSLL
Sequence of Muscarinic acetylcholine receptor M1 (Homo sapiens) (P11229 whole entry, looked up): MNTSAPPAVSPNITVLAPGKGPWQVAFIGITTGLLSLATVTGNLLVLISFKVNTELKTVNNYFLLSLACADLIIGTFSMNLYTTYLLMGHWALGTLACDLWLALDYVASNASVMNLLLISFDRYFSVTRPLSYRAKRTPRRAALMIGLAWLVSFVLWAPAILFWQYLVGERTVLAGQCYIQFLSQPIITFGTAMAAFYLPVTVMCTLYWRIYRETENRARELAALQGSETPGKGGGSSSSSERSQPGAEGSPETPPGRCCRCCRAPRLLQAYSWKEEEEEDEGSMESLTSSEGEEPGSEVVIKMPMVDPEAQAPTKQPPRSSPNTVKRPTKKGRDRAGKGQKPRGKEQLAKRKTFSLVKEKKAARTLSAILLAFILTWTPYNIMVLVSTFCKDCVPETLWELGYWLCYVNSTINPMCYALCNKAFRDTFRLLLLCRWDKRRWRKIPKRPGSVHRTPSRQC
Sequence of 5-hydroxytryptamine receptor 2A (Homo sapiens) (P28223 whole entry, looked up): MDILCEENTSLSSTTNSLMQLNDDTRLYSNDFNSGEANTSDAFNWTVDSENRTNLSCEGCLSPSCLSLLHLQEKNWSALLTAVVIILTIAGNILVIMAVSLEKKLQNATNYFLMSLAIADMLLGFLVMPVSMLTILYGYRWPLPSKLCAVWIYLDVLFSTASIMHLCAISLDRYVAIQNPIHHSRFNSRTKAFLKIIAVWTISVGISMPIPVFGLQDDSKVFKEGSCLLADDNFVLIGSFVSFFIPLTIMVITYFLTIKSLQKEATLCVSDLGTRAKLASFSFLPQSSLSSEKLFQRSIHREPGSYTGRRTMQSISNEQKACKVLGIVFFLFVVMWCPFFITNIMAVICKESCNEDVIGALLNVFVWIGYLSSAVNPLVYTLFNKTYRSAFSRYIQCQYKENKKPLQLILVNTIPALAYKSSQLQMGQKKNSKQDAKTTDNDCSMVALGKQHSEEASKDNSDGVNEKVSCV
Sequence of Gonadotropin-releasing hormone receptor (Homo sapiens) (P30968 whole entry, looked up): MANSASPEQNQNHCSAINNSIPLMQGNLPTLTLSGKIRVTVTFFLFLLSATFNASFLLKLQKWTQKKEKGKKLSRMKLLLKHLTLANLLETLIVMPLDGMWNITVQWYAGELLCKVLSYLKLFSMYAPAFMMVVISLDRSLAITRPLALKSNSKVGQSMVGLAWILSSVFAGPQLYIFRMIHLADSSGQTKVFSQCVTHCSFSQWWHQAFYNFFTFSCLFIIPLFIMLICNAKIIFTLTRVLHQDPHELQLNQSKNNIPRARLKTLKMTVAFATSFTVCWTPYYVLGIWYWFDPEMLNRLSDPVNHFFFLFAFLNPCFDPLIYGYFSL
Sequence of KiSS-1 receptor (Homo sapiens) (Q969F8 whole entry, looked up): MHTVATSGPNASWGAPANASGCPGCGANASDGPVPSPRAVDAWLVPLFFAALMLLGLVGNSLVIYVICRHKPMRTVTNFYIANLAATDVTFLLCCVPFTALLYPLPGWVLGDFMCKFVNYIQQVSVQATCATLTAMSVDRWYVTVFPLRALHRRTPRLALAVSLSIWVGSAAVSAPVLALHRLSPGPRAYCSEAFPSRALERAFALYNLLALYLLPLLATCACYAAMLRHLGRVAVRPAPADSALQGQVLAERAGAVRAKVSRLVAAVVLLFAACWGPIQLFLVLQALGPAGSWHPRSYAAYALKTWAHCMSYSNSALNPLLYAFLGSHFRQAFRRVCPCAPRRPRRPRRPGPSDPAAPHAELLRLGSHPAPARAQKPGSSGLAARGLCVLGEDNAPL

As to `CC(C)CC(C)N` (stereo not given), the Potency result in experiment [1], in experiment [2], in experiment [3], in [4], in [5] and in [6] was “inactive” throughout. The Potency result in experiment [7], in experiment [8], in [9], in experiment [10], in [11] and in experiment [12] was “inactive” throughout. In addition, the Potency entry in experiment [13], in [14], in experiment [15] and in [16] was “inactive” each time.

`COc1cc(CC(C)N)c(OC)cc1Br` (stereo not given): the Potency result in [1], in experiment [2], in [3], in [4], in experiment [5] and in experiment [6] was “inactive” throughout. For the same molecule, the Potency result in experiment [7], in [9], in experiment [10], in experiment [17], in [13] and in [14] was “inactive” in each case. The Potency result in experiment [15] and in [18] was “inactive” each time. The Potency is 17.3 µM (active) in [12] and 20 µM (active) in [16].

In the case of `OC(c1ccccc1)(c1ccccc1)C1CCNCC1`, the Potency entry in experiment [1], in [2], in experiment [3], in [4], in [5] and in experiment [6] was “inactive” each time. The Potency entry in experiment [7], in [19], in [9], in experiment [10], in experiment [11] and in experiment [13] was “inactive” throughout. The Potency result in experiment [14], in experiment [15], in experiment [20], in experiment [16] and in experiment [18] was “inactive” throughout. In experiment [12], the Potency is 4.6 µM (active).

Turning to `ClCCCN1CCN(c2cccc(Cl)c2)CC1`, the Potency entry in [1], in experiment [2], in [3], in [4], in experiment [5] and in experiment [6] was “inactive” each time. Moreover, the Potency result in experiment [7], in [19], in [9], in experiment [10], in experiment [11] and in experiment [12] was “inactive” in each case. Moreover, the Potency result in experiment [13], in [14], in experiment [20] and in experiment [18] was “inactive” throughout.

For `Oc1ccc(Cl)c(Cl)c1Cl`, the Potency entry in experiment [1], in experiment [2], in [3], in [4], in [5] and in experiment [6] was “inactive” in each case. Moreover, the Potency result in experiment [7], in [8], in experiment [9], in [10], in experiment [17] and in experiment [11] was “inactive” each time. The Potency entry in experiment [13], in experiment [15], in experiment [20], in [16] and in experiment [18] was “inactive” throughout.

As to `CN1[C@@H]2CC[C@H]1CC(OC(=O)c1cc(Cl)cc(Cl)c1)C2` (stereo not given in full), the Potency entry in experiment [1], in experiment [2], in [3], in experiment [4], in experiment [5] and in [6] was “inactive” in each case. Moreover, the Potency entry in [7], in [19], in experiment [9], in experiment [10], in experiment [17] and in experiment [11] was “inactive” in each case. The Potency result in experiment [13], in [14], in experiment [15], in [20], in [16] and in [18] was “inactive” each time.

With `CC1(C)CN=C(NN=C(/C=C/c2ccc(C(F)(F)F)cc2)/C=C/c2ccc(C(F)(F)F)cc2)NC1`, the Potency in experiment [1] was 12.2 µM (active). The Potency entry in experiment [2], in experiment [3], in experiment [4], in experiment [5], in experiment [6] and in [7] was “inactive” in each case. Besides, the Potency result in experiment [8], in experiment [17], in [11], in experiment [12], in experiment [13] and in [20] was “inactive” in each case. For the same molecule, the Potency entry in experiment [16] and in [18] was “inactive” throughout.

Consider `CC(=O)[O][Sn]([c]1ccccc1)([c]1ccccc1)[c]1ccccc1`, for which the Potency was 0.0486 µM (active) in experiment [1]; 0.0193 µM (active) in [2]; 17.4 µM (active) in [3]; 49 µM (active) in experiment [4]; 38.9 µM (active) in experiment [5]; 6.46 µM (active) in [8]. The Potency in experiment [19] was 1.62 µM (active); in [9], 10.2 µM (active); in [11] it was 24.5 µM (active); in experiment [13], 24.5 µM (active); in [20], 61.1 µM (active); in experiment [16], 52.4 µM (active). The Potency in experiment [18] is 3.06 µM (active). In addition, in experiment [6], the Potency result was “inactive”.
